# Test results: PubChem BioAssay (EPA / NIEHS)
# Calls of active or inactive are those of the source. The calls were made as follows: active = hit-call score of the fitted dose curve at least 0.9, where 1 is the maximum; inactive = score below 0.9.
# Test: CEETOX_H295R_11DCORT_noMTC: CeeTox H295R High-throughput Steroidogenesis Assay for 11-Deoxycortisol (11DCORT), maximum tolerated concentration (MTC) filtered results only (AID 2283911)
# Conditions: actives raise or lower the signal
# In short: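 H295R, OECD 456-based; 10 uM forskolin 48 h → compound (0.1% DMSO) 48 h → medium extracted, 11DCORT by LC-MS/MS. Gain/loss vs DMSO control, all concentrations kept regardless of MTT viability.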
row,Structure (SMILES),outcome
1,CC=Cc1ccc(OC)c(OC)c1,inactive
2,C=C[Si]1(C)O[Si](C)(C=C)O[Si](C)(C=C)O[Si](C)(C=C)O1 (stereo unspecified),inactive
3,COc1ccc(OC)c(N=Nc2c(O)ccc3ccccc23)c1,inactive

# Test: CEETOX_H295R_OHPREG_noMTC: CeeTox H295R High-throughput Steroidogenesis Assay for OH-Pregnenolone (OHPREG), maximum tolerated concentration (MTC) filtered results only (AID 2283912)
# Conditions: actives raise or lower the signal
# In short: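 H295R cells prestimulated 48 h with 10 uM forskolin, then exposed 48 h to compound (0.1% DMSO). 17alpha-hydroxypregnenolone in medium measured by MTBE extraction and HPLC-MS/MS; bidirectional fit vs DMSO, concentrations not MTT/MTC-filtered.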
row,Structure (SMILES),outcome
1,CC=Cc1ccc(OC)c(OC)c1,inactive
2,O=C(Nc1ccc2c(O)c(N=Nc3ccc(N=Nc4ccc(S(=O)(=O)O)cc4)cc3)c(S(=O)(=O)O)cc2c1)c1ccccc1,inactive
3,C=C[Si]1(C)O[Si](C)(C=C)O[Si](C)(C=C)O[Si](C)(C=C)O1 (stereo unspecified),inactive
4,COc1ccc(OC)c(N=Nc2c(O)ccc3ccccc23)c1,inactive

# Test: CEETOX_H295R_OHPROG_noMTC: CeeTox H295R High-throughput Steroidogenesis Assay for OH-Progesterone (OHPROG), maximum tolerated concentration (MTC) filtered results only (AID 2283914)
# Conditions: actives raise or lower the signal
# In short: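 H295R cells prestimulated 48 h with 10 uM forskolin, then exposed 48 h to chemical (0.1% DMSO final). 17alpha-hydroxyprogesterone in medium quantified by HPLC-MS/MS after MTBE extraction; bidirectional fitting versus DMSO, concentrations not MTC-filtered.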
Structure (SMILES),outcome,AC50
CC=Cc1ccc(OC)c(OC)c1,inactive,–
O=C(Nc1ccc2c(O)c(N=Nc3ccc(N=Nc4ccc(S(=O)(=O)O)cc4)cc3)c(S(=O)(=O)O)cc2c1)c1ccccc1,inactive,–
C=C[Si]1(C)O[Si](C)(C=C)O[Si](C)(C=C)O[Si](C)(C=C)O1 (stereo unspecified),–,87.1 µM (active)
COc1ccc(OC)c(N=Nc2c(O)ccc3ccccc23)c1,inactive,–
